We go through 55 molecules from the supplement of paper PMC13380429.

Test [1] concerns Vero E6 infected with SARS-CoV-2. The test can be described thus: morphology score (similarity to uninfected cells); higher = more like uninfected cells. The conditions noted are these: 24 h.
The test system is the same in test [2]. The test can be described thus: SARS-CoV-2 infection rate relative to infected DMSO; higher = more infection, active = 60 or less. Conditions: 24 h.

Molecule `Cn1c(=O)c2c(ncn2C)n(C)c1=O` [caffeine] (10 µM) yielded a morphology score in test [1] of -0.174. In test [2], the SARS-CoV-2 infection rate was 113% (inactive).
As to `C=C(C)[C@@H]1CC[C@]2(CO)CC[C@]3(C)[C@H](CC[C@@H]4[C@@]5(C)CC[C@H](O)C(C)(C)[C@@H]5CC[C@]43C)[C@@H]12` (10 µM), the morphology score in test [1] is 0.000891. Besides, in test [2], the SARS-CoV-2 infection rate is 99.5% (inactive).
Regarding `CC(C)n1nc(C#Cc2ccccc2)c2c(N)ncnc21` (10 µM), in test [1], the morphology score was 0.471. Further, the SARS-CoV-2 infection rate in test [2] was 69.5% (inactive).
Molecule `Cc1ccc(/C=C2\CNC/C(=C\c3ccc(C)cc3)C2=O)cc1` (0.833333 µM) registered a morphology score in test [1] of 0.168. In test [2], the SARS-CoV-2 infection rate is 93% (inactive).
The molecule `Cn1c(=O)c2c(ncn2CCOC(=O)C(C)(C)Oc2ccc(Cl)cc2)n(C)c1=O` [etofylline-clofibrate] (10 µM) registered a morphology score in test [1] of -0.162. Moreover, the SARS-CoV-2 infection rate in test [2] is 114% (inactive).
The like results for `COC(=O)N[C@@H](C)CNc1nccc(-c2cn(C(C)C)nc2-c2cc(Cl)cc(NS(C)(=O)=O)c2F)n1` [Encorafenib (LGX818)] (0.833333 µM) were, in that order, 0.0501 and 95% (inactive).
The like results for `Cc1cccc(Nc2ccccc2C(=O)O)c1C` [mefenamic-acid] (10 µM) were, in that order, 0.0628 and 99.5% (inactive).
For `O=c1c2ccccc2[se]n1-c1ccccc1` [ebselen] (10 µM), in that order: 0.34 and 84% (inactive).
`Cc1cnc(NC(=O)Nc2cc(Br)c(C)cc2OC[C@@H]2CNCCO2)cn1` (0.833333 µM) gave a morphology score in test [1] of 0.0474. Moreover, in test [2], the SARS-CoV-2 infection rate was 111% (inactive).
In test [1], `CNC(=O)c1ccccc1Nc1cc(Nc2ccc(N3CCOCC3)cc2OC)ncc1C(F)(F)F` (10 µM) displayed a morphology score of -0.0543. In test [2], the SARS-CoV-2 infection rate is 111% (inactive).
`Nc1c(S(=O)(=O)O)cc(Nc2cccc3ccccc23)c2c1C(=O)c1ccccc1C2=O` (10 µM) showed a morphology score in test [1] of 0.145. In test [2], the SARS-CoV-2 infection rate was 112% (inactive).
In test [1], `C1CCN2C[C@@H]3C[C@@H](CN4CCCC[C@@H]34)[C@H]2C1` [sparteine-sulfate] (10 µM) had a morphology score of 0.00477. Moreover, the SARS-CoV-2 infection rate in test [2] was 112% (inactive).
In test [1], `CC(C)(Oc1ccc(Cl)cc1)C(=O)O` [clofibric-acid] (10 µM) came in with a morphology score of -0.0106. The SARS-CoV-2 infection rate in test [2] is 98.5% (inactive).
For `NC1CCN(c2c(F)cc3c(=O)c(C(=O)O)cn(C4CC4)c3c2Cl)C1` (stereo not given) [clinafloxacin] (10 µM), in that order: 0.187 and 112% (inactive).
`CC1(C)NC(=O)N(c2ccc([N+](=O)[O-])c(C(F)(F)F)c2)C1=O` [nilutamide] (10 µM) came in with a morphology score in test [1] of 0.15. For the same molecule, the SARS-CoV-2 infection rate in test [2] is 108% (inactive).
As for `CC(SC(=O)c1cccs1)C(=O)NCC(=O)O` (stereo not given) [stepronin] (10 µM), in test [1], the morphology score is -0.0157. Moreover, the SARS-CoV-2 infection rate in test [2] was 113% (inactive).
Take `CN1CCN(C(c2ccccc2)c2ccccc2)CC1` [cyclizine] (10 µM): the morphology score in test [1] was -0.126. Besides, the SARS-CoV-2 infection rate in test [2] was 108% (inactive).
For `C=CCc1ccc(O)c(-c2ccc(O)c(CC=C)c2)c1` [honokiol] (10 µM), in that order: 0.432 and 80.5% (inactive).
The like results for `COC(=O)Nc1nc2cc(C(=O)c3ccc(F)cc3)ccc2[nH]1` [flubendazole] (10 µM) were, in that order, 0.13 and 98% (inactive).
With `O=C(NCCS(=O)(=O)c1ccc(C(F)(F)F)cn1)c1ccc(Cl)cc1` (10 µM), in test [1], the morphology score came out at 0.178. Moreover, in test [2], the SARS-CoV-2 infection rate was 99% (inactive).
`CN(C)CCOC(c1ccc(Cl)cc1)c1ccccn1` (stereo not given) [carbinoxamine] (10 µM): the morphology score in test [1] worked out at 0.075. Moreover, the SARS-CoV-2 infection rate in test [2] was 96% (inactive).
In test [1], `C[C@@H](N)[C@H]1CC[C@H](C(=O)Nc2ccncc2)CC1` (10 µM) returned a morphology score of 0.243. In test [2], the SARS-CoV-2 infection rate was 106% (inactive).
As to `CCc1cc2cc(OC)c(OC)cc2c(Cc2ccccc2)n1` [moxaverine] (10 µM), the morphology score in test [1] was 0.495. The SARS-CoV-2 infection rate in test [2] was 86% (inactive).
For `CC(C)(C)C(=O)/C(=N/c1ccc(Cl)cc1)NNc1ccc(Cl)cc1` (10 µM), in that order: -0.145 and 114% (inactive).
In the case of `NC(=O)N1c2ccccc2CC(=O)c2ccccc21` [oxcarbazepine] (10 µM), the morphology score in test [1] was 0.0932. The SARS-CoV-2 infection rate in test [2] is 108% (inactive).
For `CC(=O)Nc1ccccc1` [acetanilide] (10 µM), in that order: 0.174 and 102% (inactive).
As to `CC1=C(/C=C/C(C)=C/C=C/C(C)=C/C=O)C(C)(C)CCC1` [retinaldehyde] (10 µM), the morphology score in test [1] was -0.111. Further, the SARS-CoV-2 infection rate in test [2] is 114% (inactive).
In test [1], `O=C(O)c1cc2occc2[nH]1` (10 µM) had a morphology score of -0.103. Besides, the SARS-CoV-2 infection rate in test [2] is 109% (inactive).
Consider `CC(NC(=O)c1ccccc1/N=C/c1c(O)ccc2ccccc12)c1ccccc1` (stereo not given) [sirtinol] (10 µM), for which the morphology score in test [1] amounted to 0.0701. Moreover, the SARS-CoV-2 infection rate in test [2] was 99% (inactive).
Regarding `CN(C(=O)c1ccc(F)cc1C(F)(F)F)C1CCN(c2nnc(-c3ccnn3C)c3ccccc23)CC1` [taladegib] (10 µM), the morphology score in test [1] came out at 0.0832. In addition, the SARS-CoV-2 infection rate in test [2] was 102% (inactive).
Turning to `CC(CCc1ccccc1)NC(C)C(O)c1ccc(O)cc1` (stereo not given) [buphenine] (10 µM), the morphology score in test [1] is -0.137. Moreover, the SARS-CoV-2 infection rate in test [2] was 114% (inactive).
For `O=C(Nc1ccccc1)[C@]12C[C@H]1/C(=N\O)c1ccccc1O2` (10 µM), the morphology score in test [1] came out at 0.246. Also, the SARS-CoV-2 infection rate in test [2] was 79% (inactive).
In the case of `CC[C@H](C)n1cc(C)c2c(C(=O)NCc3c(C)cc(C)[nH]c3=O)cc(-c3ccc(N4CCNCC4)nc3)cc21` (10 µM), the morphology score in test [1] is -0.212. In addition, in test [2], the SARS-CoV-2 infection rate was 109% (inactive).
For `CC(C)(CCCCCC(O)CCCCCC(C)(C)C(=O)O)C(=O)O` [bempedoic-acid] (10 µM), in that order: 0.0218 and 110% (inactive).
For `C[C@@H]1O[C@@H](O[C@@H]2[C@@H](O)[C@H](OCCc3ccc(O)c(O)c3)O[C@H](CO)[C@H]2OC(=O)/C=C/c2ccc(O)c(O)c2)[C@H](O)[C@H](O)[C@H]1O` [verbascoside] (10 µM), in that order: 0.0986 and 104% (inactive).
As for `CC(C)c1ccccc1S(=O)(=O)c1cc(N)c2ncccc2c1[N+](=O)[O-]` (10 µM), in test [1], the morphology score stood at 0.225. In test [2], the SARS-CoV-2 infection rate was 95.5% (inactive).
Molecule `Oc1ccc2c3c1O[C@H]1c4c(c5ccccc5n4Cc4ccccc4)C[C@@]4(O)[C@@H](C2)N(CC2CC2)CC[C@]314` [N-benzylnaltrindole] (0.833333 µM) gave a morphology score in test [1] of 0.148. Besides, the SARS-CoV-2 infection rate in test [2] was 102% (inactive).
In test [1], `Nc1ccn([C@@H]2O[C@H](CO)[C@@H](O)[C@@H]2O)c(=O)n1` [cytarabine] (0.833333 µM) showed a morphology score of 0.0731. For the same molecule, the SARS-CoV-2 infection rate in test [2] was 97% (inactive).
In test [1], `CCCC[C@H]1OC(=O)c2ccccc21` [butylphthalide] (10 µM) had a morphology score of -0.108. Moreover, in test [2], the SARS-CoV-2 infection rate is 102% (inactive).
In test [1], `Cc1cccc(C)c1NC(=O)CC12CCCN1CCC2` [pilsicainide] (10 µM) returned a morphology score of -0.223. In addition, the SARS-CoV-2 infection rate in test [2] is 115% (inactive).
In the case of `O=C(O)C(=O)Nc1cccc(-c2nnn[nH]2)c1` [acitazanolast] (10 µM), the morphology score in test [1] is 0.235. In addition, the SARS-CoV-2 infection rate in test [2] is 95% (inactive).
For `C=C1CC[C@H](O)C/C1=C/C=C1\CCC[C@]2(C)[C@@H]([C@H](C)/C=C/[C@H](C)C(C)C)CC[C@@H]12` [ergocalciferol] (10 µM), in that order: 0.0614 and 93.5% (inactive).
Regarding `COc1cc(Br)c(S(=O)(=O)Nc2ccc(Cl)c(O[C@@H]3CCN(C)C3)c2)cc1OC` (10 µM), the morphology score in test [1] is -0.105. Also, the SARS-CoV-2 infection rate in test [2] was 102% (inactive).
For `CC(=O)O[C@@H]1C[C@H]2C(C)(C)C(=O)C=C[C@]2(C)[C@H]2CC[C@@]3(C)[C@H](c4ccoc4)OC(=O)[C@H]4O[C@]43[C@@]21C` [gedunin] (10 µM), the morphology score in test [1] amounted to 0.145. Also, the SARS-CoV-2 infection rate in test [2] is 106% (inactive).
In turn, `Cc1cn(-c2cc(NC(=O)c3ccc(C)c(Nc4nccc(-c5cccnc5)n4)c3)cc(C(F)(F)F)c2)cn1` [nilotinib] (10 µM) displayed a morphology score in test [1] of 0.334. In test [2], the SARS-CoV-2 infection rate is 96.5% (inactive).
With `CCCCCCCCCCCCc1ccc(S(=O)(=O)Nc2nncs2)cc1` (10 µM), the morphology score in test [1] turned out to be 0.158. Also, the SARS-CoV-2 infection rate in test [2] was 93% (inactive).
With `CN1Cc2ccccc2[C@@H]2c3cccc4[nH]cc(c34)C[C@H]21` (10 µM), the morphology score in test [1] worked out at 0.609. In test [2], the SARS-CoV-2 infection rate was 95.5% (inactive).
The like results for `Nc1ccc(S(N)(=O)=O)cc1` [sulfanilamide] (10 µM) were, in that order, 0.0892 and 103% (inactive).
In test [1], `CC(N)C12CC3CC(CC(C3)C1)C2` (stereo not given) [rimantadine] (10 µM) registered a morphology score of 0.136. Further, the SARS-CoV-2 infection rate in test [2] was 102% (inactive).
For `Cn1c(=O)c2c(ncn2CC(=O)O)n(C)c1=O` [acefylline] (10 µM), in that order: 0.124 and 100% (inactive).
As for `CCOC(=O)CCNc1cc(N2CCc3ccccc3CC2)nc(-c2ccccn2)n1` (0.833333 µM), the morphology score in test [1] was -0.0369. In addition, the SARS-CoV-2 infection rate in test [2] is 116% (inactive).
In test [1], `CCn1ccnc1CC1COc2ccccc2O1` (stereo not given) [imiloxan] (10 µM) registered a morphology score of -0.00924. The SARS-CoV-2 infection rate in test [2] is 99% (inactive).
Take `C[N+](C)(C)[C@@H](Cc1c[nH]c(=S)[nH]1)C(=O)O` [L-ergothioneine] (10 µM): the morphology score in test [1] was 0.0598. In test [2], the SARS-CoV-2 infection rate was 99% (inactive).
`CS(=O)(=O)N1CCc2c(-c3cnc(N)nc3)nc(N3CCOCC3)nc21` (0.833333 µM) had a morphology score in test [1] of 0.0917. Further, the SARS-CoV-2 infection rate in test [2] is 110% (inactive).
As to `CCCOCCn1c(=O)c(N2CCN(CCO)CC2)nc2cnc(-c3ccc(OC)nc3)cc21` (10 µM), the morphology score in test [1] was -0.0795. In addition, the SARS-CoV-2 infection rate in test [2] was 116% (inactive).
